Screening data from PubChem BioAssay.
ASM inhibitor = blocks human secretory acid sphingomyelinase. placental ASM, HMU-PC fluorogenic substrate, 60 min. 340,000 tested, 0.006% active. P17405. Potency, µM (highest dose often 57.5 µM), actives largely listed as inhibitors
Target sequence (P17405 47-631 limits assumed): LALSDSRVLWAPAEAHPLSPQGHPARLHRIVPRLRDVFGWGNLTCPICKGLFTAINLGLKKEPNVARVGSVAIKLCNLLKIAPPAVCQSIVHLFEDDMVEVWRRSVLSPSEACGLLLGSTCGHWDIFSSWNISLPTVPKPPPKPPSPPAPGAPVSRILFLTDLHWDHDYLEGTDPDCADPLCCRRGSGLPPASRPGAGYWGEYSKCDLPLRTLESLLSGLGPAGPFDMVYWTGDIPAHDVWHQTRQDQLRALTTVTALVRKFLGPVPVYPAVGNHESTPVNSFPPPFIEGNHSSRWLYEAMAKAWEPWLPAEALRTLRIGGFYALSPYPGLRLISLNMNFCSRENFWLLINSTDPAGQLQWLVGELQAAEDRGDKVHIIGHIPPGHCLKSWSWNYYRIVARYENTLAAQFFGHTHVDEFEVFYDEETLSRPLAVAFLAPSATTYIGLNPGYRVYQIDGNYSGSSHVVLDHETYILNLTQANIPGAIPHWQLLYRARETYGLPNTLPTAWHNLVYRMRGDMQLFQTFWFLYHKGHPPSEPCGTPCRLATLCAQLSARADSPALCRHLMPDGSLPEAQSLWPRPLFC
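Human placenta-derived ASM preincubated with compound 10 min at room temperature, then reacted with 9 uM (final) fluorogenic HMU-PC substrate for 60 min at 37 C. Stop solution raises pH to 10; fluorescence read at Ex 386/Em 447 nm.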
DT40 TDP1 no CPT = qHTS for Inhibitors of human tyrosyl-DNA phosphodiesterase 1 (TDP1): qHTS in cells in absence of CPT | DT40 Tdp1-/- hTDP1 cells, no CPT, ATP luminescence, 48 h | Potency, µM (series often up to 46.2 µM), actives largely listed as inhibitors | 420,000 tested, 15% active | AID 686978, 2013; note: nearly all actives have a fitted effect of over 55% in size
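No-CPT arm: Tdp1-/-;hTDP1 DT40 cells (400/well) plus compounds, incubated ≥48 hr at 37 °C. Readout CellTiter-Glo luminescence.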
DT40 TDP1 CPT = DT40-hTDP1 cell growth loss with CPT. chicken DT40 Tdp1-/-;hTDP1 cells + 20 nM CPT, ATP luminescence, 48 h. Potency, µM (highest dose often 46.2 µM), hits mostly inhibitors. 420,000 tested, 12% active. AID 686979; note: nearly all actives have a fitted effect of over 55% in size
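Chicken DT40 Tdp1-/- cells stably complemented with human TDP1 were seeded at 400 cells/well in medium containing 20 nM camptothecin, exposed to pin-transferred compounds, and grown at 37 °C for at least 48 hr. Viability was read as ATP luminescence.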
IL1B secr inh = inflammasome signaling inhibition, IL-1 beta readout; AID 743279; activity change, % at 57.5 µM; 360,000 tested, 4.7% active; THP-1 LPS/ATP IL-1B secretion, AlphaLISA, 16 h; hits give low values; in the data active = activity change below about -50%; inconclusive = mostly about -30% to -49%
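THP-1 cells pretreated 1 hr with compounds (up to 57.5 uM final), then stimulated with LPS (250 ng/mL final) plus ATP (1.25 mM final); secreted IL-1B measured by AlphaLISA after 16 hr, decreased signal indicating inhibition.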
HepG2 tox = kills HepG2 cells in TGF-b inhibitor counter-screen | HepG2 CAGA-GFP viability, ATP luminescence, 18 h | Potency, µM (titrated, usually from 46.1 µM), actives largely listed as cytotoxic | 410,000 tested, 0.76% active | AID 588856
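CellTiter-Glo luminescence gave cytotoxicity after 18 hours at 37 degrees C. The cells were HepG2 CAGA-GFP in 1% FBS DMEM, stimulated with 500 pg/mL TGF-beta after compound addition. %Activity was normalised to no-cell wells (complete cell-killing) and DMSO (no toxicity), and curves were fitted and classified.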
TGFb SMAD3 inh = blocks TGF-b signaling; AID 588855; Potency, µM (doses to about 46.1 µM), actives largely listed as inhibitors; HepG2 CAGA-GFP TGF-b/SMAD3 reporter, GFP fluorescence, 18 h; TGF-beta stimulated, 500 pg/mL final; 410,000 tested, 1.2% active; note: nearly all actives have a fitted effect of over 65% in size
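Per well, imaged GFP fluorescence of HEPG2 CAGA-GFP cells gives the signal; cells get compound, then TGF-beta (500 pg/mL final), 18 h at 37 degrees C; %Activity versus -TGF-beta and +DMSO controls.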
Hits are given with their value. This is a sample that favours compounds with a hit; in the whole collection about 19% have one here. Unless noted, calls come from the whole dose curve; as a rule, active = well fitted curve in the direction sought with a large enough effect; inconclusive = small, poorly fitted or top-dose-only effect, or another doubt; inactive = no such curve, though single readings can be large; an effect the other way counts as inactive or inconclusive.

How did COc1cc(C2SCC(=O)N2c2nnc(C34CC5CC(CC(C5)C3)C4)s2)cc(OC)c1OC (stereo not given) do in these assays?
ASM inhibitor: inactive; DT40 TDP1 no CPT: inconclusive; DT40 TDP1 CPT: 18µM; IL1B secr inh: -55; HepG2 tox: inactive; TGFb SMAD3 inh: inactive

What do the screens show for `CC(C)(C)c1ccc(S(=O)(=O)N2CCN(c3nc(-c4cccs4)nc4ccccc34)CC2)cc1`?
DT40 TDP1 no CPT: inconclusive; DT40 TDP1 CPT: inactive

What do the screens show for `CCn1cc(C(=O)O)c(=O)c2cc(F)c(N3CCN(S(=O)(=O)c4ccc(NC(C)=O)cc4)CC3)cc21`?
ASM inhibitor: inactive; DT40 TDP1 no CPT: inconclusive; DT40 TDP1 CPT: inactive; IL1B secr inh: inactive; HepG2 tox: inactive; TGFb SMAD3 inh: inactive

What do the screens show for `COc1ccc(C2NC(=O)c3c(sc4c3CCN(C)C4)N2)cc1O` (stereo not given)?
DT40 TDP1 no CPT: inactive; DT40 TDP1 CPT: inactive; HepG2 tox: inactive; TGFb SMAD3 inh: inactive

Results for CCOC(=O)C1CCN(C(=O)CC2(CC(=O)O)CCCC2)CC1 ?
ASM inhibitor: inactive; DT40 TDP1 no CPT: inactive; DT40 TDP1 CPT: inactive; IL1B secr inh: inactive; HepG2 tox: inactive; TGFb SMAD3 inh: inactive

Results for Cc1nn2c(=O)cc(COc3ccc(/C=C(\C#N)C(=O)Nc4ccccc4)cc3Cl)nc2s1 ?
DT40 TDP1 no CPT: 21µM; DT40 TDP1 CPT: inactive; HepG2 tox: inactive; TGFb SMAD3 inh: inconclusive

How did Clc1ccc(/C=C/c2ccnc3ccccc23)cc1 do in these assays?
DT40 TDP1 no CPT: 8.9µM; DT40 TDP1 CPT: 10µM; HepG2 tox: inactive; TGFb SMAD3 inh: inconclusive

How did C[C@@H]1C[C@H]2C3C[C@H](F)C4=CC(=O)C=CC4(C)[C@@]3(F)[C@@H](O)CC2(C)[C@@]1(O)C(=O)COC(=O)C(C)(C)C (stereo not given in full) do in these assays?
DT40 TDP1 no CPT: inconclusive; DT40 TDP1 CPT: inactive

What do the screens show for `CC(=O)c1ccc(N2CCN(C(=O)COc3ccccc3F)CC2)c(F)c1`?
ASM inhibitor: inactive; DT40 TDP1 no CPT: 23µM; DT40 TDP1 CPT: inconclusive; IL1B secr inh: inactive; HepG2 tox: inactive; TGFb SMAD3 inh: inactive

Results for Cc1ccc(CNC(=O)c2nc(SCc3ccccc3F)ncc2Cl)cc1 ?
DT40 TDP1 no CPT: inconclusive; DT40 TDP1 CPT: inconclusive; HepG2 tox: inactive; TGFb SMAD3 inh: inconclusive

How did C=CCNc1cnn(-c2ccccc2)c(=O)c1Cl do in these assays?
ASM inhibitor: inactive; DT40 TDP1 no CPT: inactive; DT40 TDP1 CPT: inactive; IL1B secr inh: inactive; HepG2 tox: inactive; TGFb SMAD3 inh: inactive

Results for CO[C@@H]1[C@@H](OC2OC(C)C(OC3CC(C)(O)C(OC(=O)CC(C)C)C(C)O3)C(N(C)C)C2O)[C@@H](CC=O)C[C@@H](C)C(=O)/C=C\C2O[C@H]2C[C@@H](C)OC(=O)C[C@H]1OC(C)=O (stereo not given in full) ?
DT40 TDP1 no CPT: 3.16µM; DT40 TDP1 CPT: 5.62µM; HepG2 tox: inactive; TGFb SMAD3 inh: inconclusive

How did CCCCc1cc(=O)oc2cc(C)cc(OCC(=O)NCc3ccccn3)c12 do in these assays?
ASM inhibitor: inactive; DT40 TDP1 no CPT: inconclusive; DT40 TDP1 CPT: inconclusive; IL1B secr inh: inactive; HepG2 tox: inactive; TGFb SMAD3 inh: inactive

Results for C=CCn1c(C)c(/C=C/c2cc[n+](C)cc2)c2ccccc21 ?
ASM inhibitor: inactive; DT40 TDP1 no CPT: 1.5µM; DT40 TDP1 CPT: 3.7µM; IL1B secr inh: -90; HepG2 tox: inactive; TGFb SMAD3 inh: inactive
